Among the data in PubChem BioAssay are composite z-score and z-score values, retold here.

Activity calls are given as the source filed them.

Test [1] in a line: small molecules captured by biotinylated probe aFSTL3 – biochemical, small-molecule microarray, fluorescence 635/667, stem cell growth factor project, primary screen (AID 1064).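 Further: measures binding of the biotinylated anti-FSTL3 antibody to printed compounds.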 The following applies: higher = more signal.
The nature of test [2]: binders from COS7 lysate, DM2A8 probe, primary screen, torsin A project, cell lysate, small-molecule microarray, fluorescence 635/667 (AID 1065). To be noted: higher = more signal, COS7 lysate expressing mutant human TOR1A.
Test [3] is described as follows: small molecules captured by biotinylated probe aFGF2 – biochemical, small-molecule microarray, fluorescence 635/667, stem cell growth factor project, primary screen (AID 1067).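 Further: measures binding of biotinylated aFGF2 protein to printed compounds on slides; z-score merges feature fluorescence and signal-to-noise across triplicate slides.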 The following applies: higher = more signal.
The nature of test [4]: small molecules captured by biotinylated probe aFGF10 – biochemical, small-molecule microarray, fluorescence 635/667, stem cell growth factor project, primary screen (AID 1071).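 Further: score merges 667 nm spot intensity and signal to noise from triplicate slides.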 The following applies: higher = more signal.
Test [5] addresses Neurogenic locus notch homolog protein 2 (Homo sapiens) (UniProt Q04721). Nature of the test: small molecules binding Notch2 protein – biochemical, small-molecule microarray, 635 nm fluorescence, stem cell growth factors, primary screen (AID 1073). To be noted: higher = more signal.
Test [6] has as its target Pro-neuregulin-1, membrane-bound isoform (Homo sapiens) (UniProt Q02297). Nature of the test: small molecules binding neuregulin-1 protein – biochemical, small-molecule microarray, fluorescence 635/667, psychiatric disease protein project, primary screen (AID 1075).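 Further: score combines 667 nm spot fluorescence with signal to noise.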 To be noted: NRG1 binding, 635 nm fluorescence, higher = more signal.
In test [7] the test system is Neuregulin-1 EGF-like domain. Put plainly: small molecules binding NRG1 EGF domain – biochemical, small-molecule microarray, 635 nm fluorescence, primary screen (AID 1081).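 Further: binding of the protein to compounds printed on small-molecule microarray slides.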 To be noted: higher = more signal.
Test [8] can be described thus: FRG1 expression reporter modulators in myotubes – cell-based, C2C12 myotubes, firefly/Renilla luciferase, luminescence, FRG1 inhibition for FSHD, primary screen (AID 1084). The following applies: FRG1 promoter luciferase, higher = more signal, called active from +8 up or from −8 down.
The nature of test [9]: small molecules captured by biotinylated probe aFST – biochemical, small-molecule microarray, fluorescence 635/667, stem cell growth factor project, primary screen (AID 1086).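 Further: score merges 667 nm fluorescence with signal-to-noise of each printed compound spot.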 To be noted: higher = more signal.
The nature of test [10]: binders of probe aHhip on microarray, primary screen, stem cell growth factor project, biochemical, small-molecule microarray, fluorescence 635/667 (AID 1087).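 Further: score merges spot fluorescence at 667nm with spot signal to noise ratio.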 The following applies: higher = more signal.
Test [11] has as its system PRMT1 (protein arginine N-methyltransferase 1). Nature of the test: small molecules binding arginine methyltransferase PRMT1 – biochemical, small-molecule microarray, 635 nm fluorescence, primary screen (AID 1088).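 Further: binding of Prmt1 protein to compounds spotted on small-molecule microarray slides.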 The following applies: higher = more signal.
The nature of test [12]: growth effects on S. cerevisiae YJM789 – YJM789 clinical isolate, OD600, 24 h, basal, primary screen (AID 1089).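 Further: growth of clinical yeast isolate S. cerevisiae YJM 789 seeded 1000 cells per well; test concentration not given here.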 To be noted: higher = more signal, called active from +8 up or from −8 down.
Test [13] in a line: S. pombe growth modifiers, basal conditions – strain 972, OD600, 24 h, no modulator, primary screen (AID 1090).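 Further: basal condition with compound alone and no growth modifier present; test concentration not given here.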 The following applies: S. pombe 972 growth, higher = more signal, called active from +8 up or from −8 down.
The nature of test [14]: budding yeast growth modifiers under rapamycin – strain BY4716, OD600, 96 h, primary screen (AID 1091). Further: test concentration not given here. To be noted: S. cerevisiae BY4716 + rapamycin, higher = more signal, called active from +8 up or from −8 down.
The target in test [15] is Torsin-1A-interacting protein 2 (Homo sapiens) (UniProt Q8NFQ8). Nature of the test: small molecules binding lysate-expressed LULL1 – cell lysate, human LULL1 lysate, 635/667 nm fluorescence, primary screen (AID 1092).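 Further: probe is lysate of COS7 cells overexpressing human LULL1; score merges per-feature 667 nm fluorescence with signal-to-noise.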 To be noted: small-molecule microarray, hLULL1 lysate binding, 635 nm fluorescence; higher = more signal.
Chain of Torsin-1A-interacting protein 2 (Homo sapiens) (Q8NFQ8 whole entry, looked up): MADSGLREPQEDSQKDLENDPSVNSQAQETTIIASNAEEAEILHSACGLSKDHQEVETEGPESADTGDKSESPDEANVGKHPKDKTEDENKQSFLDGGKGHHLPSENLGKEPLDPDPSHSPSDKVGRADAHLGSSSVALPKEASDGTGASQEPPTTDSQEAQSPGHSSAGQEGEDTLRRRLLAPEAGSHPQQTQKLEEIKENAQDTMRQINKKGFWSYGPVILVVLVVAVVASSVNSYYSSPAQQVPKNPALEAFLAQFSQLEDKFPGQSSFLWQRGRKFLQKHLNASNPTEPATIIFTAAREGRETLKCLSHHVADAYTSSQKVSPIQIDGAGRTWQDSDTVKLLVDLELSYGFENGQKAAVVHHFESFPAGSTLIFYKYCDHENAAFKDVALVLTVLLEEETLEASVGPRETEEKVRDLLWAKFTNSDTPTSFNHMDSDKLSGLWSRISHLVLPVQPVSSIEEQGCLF
A short description of test [16]: optical density change of DRC41 E. coli – strain DRC41, OD650, 24 h, E. coli filamentation project, primary screen (AID 1093).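 Further: MC1000 strain lacking acrAB efflux and sulA so SOS filamentation is blocked; test concentration not given here.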 To be noted: E. coli DRC41 growth, higher = more signal, called active from +8 up or from −8 down.
Test [17] in a line: probe aLefty2 binding to arrayed compounds – biochemical, biotinylated probe, 635/667 nm fluorescence, primary screen (AID 1094).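 Further: score merges spot fluorescence near 667 nm with spot signal-to-noise ratio.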 The following applies: small-molecule microarray, higher = more signal.
The test system of test [18] is Noggin (protein binding on small-molecule microarray). Nature of the test: small molecules binding Noggin protein – biochemical, 635/667 nm fluorescence, primary screen (AID 1095).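 Further: score merges 667 nm feature fluorescence with signal to noise over triplicate slides.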 To be noted: 635 nm fluorescence, higher = more signal.
Test [19] deals with Neurogenic locus notch homolog protein 3 (Homo sapiens) (UniProt Q9UM47). Put plainly: small molecules binding NOTCH3 protein – biochemical, 635/667 nm fluorescence, primary screen (AID 1096). The following applies: small-molecule microarray, 635 nm fluorescence, higher = more signal.
Chain of Neurogenic locus notch homolog protein 3 (Homo sapiens) (Q9UM47 whole entry, looked up): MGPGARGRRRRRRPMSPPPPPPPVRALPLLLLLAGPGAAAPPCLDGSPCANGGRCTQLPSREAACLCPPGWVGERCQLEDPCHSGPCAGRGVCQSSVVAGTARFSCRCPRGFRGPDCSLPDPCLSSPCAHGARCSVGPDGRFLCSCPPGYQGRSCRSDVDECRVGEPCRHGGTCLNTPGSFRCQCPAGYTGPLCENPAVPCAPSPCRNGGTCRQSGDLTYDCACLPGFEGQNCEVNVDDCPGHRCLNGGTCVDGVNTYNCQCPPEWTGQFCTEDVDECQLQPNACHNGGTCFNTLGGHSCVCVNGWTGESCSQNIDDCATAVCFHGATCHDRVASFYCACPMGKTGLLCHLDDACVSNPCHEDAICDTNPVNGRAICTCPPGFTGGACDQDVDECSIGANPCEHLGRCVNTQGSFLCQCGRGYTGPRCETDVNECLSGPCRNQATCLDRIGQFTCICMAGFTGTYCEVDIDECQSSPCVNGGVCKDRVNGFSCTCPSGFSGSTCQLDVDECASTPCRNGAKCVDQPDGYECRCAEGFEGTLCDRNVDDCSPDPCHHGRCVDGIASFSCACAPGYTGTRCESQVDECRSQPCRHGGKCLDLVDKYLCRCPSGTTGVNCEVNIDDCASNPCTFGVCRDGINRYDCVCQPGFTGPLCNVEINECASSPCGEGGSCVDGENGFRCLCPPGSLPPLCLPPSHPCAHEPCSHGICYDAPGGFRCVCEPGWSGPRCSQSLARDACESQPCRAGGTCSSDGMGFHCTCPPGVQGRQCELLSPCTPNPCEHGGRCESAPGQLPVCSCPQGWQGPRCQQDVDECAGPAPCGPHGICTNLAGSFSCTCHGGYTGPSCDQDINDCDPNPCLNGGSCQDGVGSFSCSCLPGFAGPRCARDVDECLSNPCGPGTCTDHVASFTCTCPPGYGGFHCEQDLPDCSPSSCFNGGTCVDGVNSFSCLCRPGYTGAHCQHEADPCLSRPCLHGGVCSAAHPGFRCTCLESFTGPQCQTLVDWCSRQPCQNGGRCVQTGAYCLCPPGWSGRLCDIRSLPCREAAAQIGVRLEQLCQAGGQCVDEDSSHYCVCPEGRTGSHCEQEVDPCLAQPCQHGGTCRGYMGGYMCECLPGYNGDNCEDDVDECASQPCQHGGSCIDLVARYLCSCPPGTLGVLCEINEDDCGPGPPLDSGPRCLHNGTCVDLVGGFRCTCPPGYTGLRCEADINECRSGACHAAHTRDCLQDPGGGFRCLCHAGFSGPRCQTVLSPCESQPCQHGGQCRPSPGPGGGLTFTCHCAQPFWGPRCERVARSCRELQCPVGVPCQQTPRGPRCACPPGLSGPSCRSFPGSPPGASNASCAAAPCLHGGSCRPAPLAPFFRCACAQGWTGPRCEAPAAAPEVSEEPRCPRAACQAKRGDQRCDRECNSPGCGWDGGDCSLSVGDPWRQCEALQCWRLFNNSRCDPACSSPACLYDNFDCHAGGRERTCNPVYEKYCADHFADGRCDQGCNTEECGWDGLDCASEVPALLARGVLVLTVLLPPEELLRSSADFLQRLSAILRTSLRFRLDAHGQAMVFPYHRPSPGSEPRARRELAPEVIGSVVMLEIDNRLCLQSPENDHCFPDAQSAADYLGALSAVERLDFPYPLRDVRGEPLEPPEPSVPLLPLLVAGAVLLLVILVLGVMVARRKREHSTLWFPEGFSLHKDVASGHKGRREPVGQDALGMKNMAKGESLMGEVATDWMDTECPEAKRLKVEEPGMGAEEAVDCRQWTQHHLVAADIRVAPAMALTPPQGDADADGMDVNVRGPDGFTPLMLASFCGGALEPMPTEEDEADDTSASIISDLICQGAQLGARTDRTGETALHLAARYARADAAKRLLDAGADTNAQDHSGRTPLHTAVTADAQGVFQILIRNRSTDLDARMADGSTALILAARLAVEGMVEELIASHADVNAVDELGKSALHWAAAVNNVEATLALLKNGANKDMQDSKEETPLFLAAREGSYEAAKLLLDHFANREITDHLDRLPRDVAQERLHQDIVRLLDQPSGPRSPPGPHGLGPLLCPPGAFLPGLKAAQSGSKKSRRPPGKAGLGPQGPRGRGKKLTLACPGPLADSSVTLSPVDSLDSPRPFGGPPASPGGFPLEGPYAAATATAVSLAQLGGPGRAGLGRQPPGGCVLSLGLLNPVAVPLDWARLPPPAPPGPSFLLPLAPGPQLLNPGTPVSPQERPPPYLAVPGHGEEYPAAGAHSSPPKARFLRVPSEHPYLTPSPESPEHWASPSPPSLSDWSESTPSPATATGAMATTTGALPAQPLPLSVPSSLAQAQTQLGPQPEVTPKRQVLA
Test [20] is described as follows: probe aEGFR binding to arrayed compounds – biochemical, biotinylated probe, 635/667 nm fluorescence, primary screen (AID 1097).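 Further: probe is a biotinylated anti-EGFR antibody binding compounds printed on slides; score combines fluorescence near 667 nm and signal to noise of each spot.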 To be noted: small-molecule microarray, higher = more signal.

Chain of Pro-neuregulin-1, membrane-bound isoform (Homo sapiens) (Q02297 whole entry, looked up, the tested form may be a part, canonical isoform): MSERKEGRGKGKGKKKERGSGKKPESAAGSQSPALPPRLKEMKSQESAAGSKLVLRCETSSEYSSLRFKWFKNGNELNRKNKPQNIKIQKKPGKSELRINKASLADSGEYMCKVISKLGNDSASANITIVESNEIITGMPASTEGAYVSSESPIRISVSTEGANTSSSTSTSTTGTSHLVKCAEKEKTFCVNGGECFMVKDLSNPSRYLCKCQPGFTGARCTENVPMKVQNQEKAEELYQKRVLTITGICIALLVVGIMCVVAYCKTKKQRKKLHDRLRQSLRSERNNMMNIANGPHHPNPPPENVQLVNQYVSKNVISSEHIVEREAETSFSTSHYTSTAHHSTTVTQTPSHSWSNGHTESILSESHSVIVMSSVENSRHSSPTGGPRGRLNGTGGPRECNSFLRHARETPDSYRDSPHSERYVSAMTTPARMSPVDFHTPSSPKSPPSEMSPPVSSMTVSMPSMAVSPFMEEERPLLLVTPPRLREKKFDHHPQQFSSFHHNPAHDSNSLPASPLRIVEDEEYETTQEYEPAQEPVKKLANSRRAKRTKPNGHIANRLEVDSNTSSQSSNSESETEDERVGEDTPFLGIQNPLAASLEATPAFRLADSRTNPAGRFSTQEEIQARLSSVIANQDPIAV

For `COC(=O)[C@@]1(Cc2ccc(F)cc2)[C@H]2c3cc(C(=O)N4CCCC4)n(CCSCCO)c3C[C@H]2CN1C(=O)c1ccccc1`, the composite z-score in test [1] was 0.349; in [2] it was -0.366; in [3], 0.157; in test [4] it was 0.359; in test [5], 1.53; in [6] it was 1.82. In addition, the composite z-score was 1.32 in test [7]; 1.21 in test [9]; -0.174 in [10]; -0.665 in [11]; 3.54 in test [15]; 0.314 in test [17]. Besides, the composite z-score was -0.906 in test [18], 0.225 in test [19] and 0.0726 in [20]. The z-score is -0.0476 (inactive) in test [8]; 0.856 (inactive) in test [12]; 1.25 (inactive) in test [13]; 0.727 (inactive) in test [14]; -0.0319 (inactive) in test [16].

As to `COC(=O)C(CC#Cc1ccc2c(c1)[C@]1(C(=O)N2)[C@H](C(=O)NC[C@H](O)c2ccccc2)[C@H]2C(=O)O[C@H](c3ccccc3)[C@H](c3ccccc3)N2[C@@H]1c1ccc(O)cc1)C(=O)OC`, the composite z-score was -0.297 in [1]; 0.328 in test [2]; -0.121 in test [3]; -0.199 in [4]; 0.259 in [5]; 0.529 in test [6]. The composite z-score in test [7] is 0.773; in [9] it was 0.056; in [10] it was -0.131; in [11] it was 0.356; in test [15], 0.719; in test [17], -0.055. The results for the composite z-score in test [18], in test [19] and in test [20] were 0.264, 0.401 and -0.0509, respectively. The z-score is 0.589 (inactive) in [8]; 0.542 (inactive) in [12]; 0.793 (inactive) in [13]; 0.162 (inactive) in test [14]; -1.02 (inactive) in test [16].

For `CC(C)c1ccc(NN2C(C(O)C(C)c3ccccc3)C=CC3C(=O)N(c4ccccc4)C(=O)C32)cc1` (stereo not given), the composite z-score was 1.31 in [1]; 1.04 in [2]; 0.51 in test [3]; 1.08 in [4]; 1.71 in test [5]; 2.09 in [6]. Further, the composite z-score in test [7] was 1.12; in test [9], 1.97; in test [10], -0.12; in test [11], 1.57; in [15], 3.18; in test [17], 0.57. Besides, the results for the composite z-score in [18], in [19] and in [20] were 0.272, 1.07 and 0.298, respectively. Besides, the z-score is -0.632 (inactive) in test [8]; -0.202 (inactive) in test [12]; 0.0423 (inactive) in test [13]; 1.21 (inactive) in [14]; -1.28 (inactive) in [16].

On to `O=C(NCCN1CCOCC1)[C@@H]1c2ccccc2C(=O)N(CC23CC4CC(CC(C4)C2)C3)[C@H]1c1ccc(CO)cc1`, for which the composite z-score in test [1] was -0.203; in test [2] it was 0.336; in test [3], 0.0458; in test [4], 0.734; in [5] it was 1.64; in test [6], 1.78. Also, the composite z-score in test [7] was 1.39; in [9] it was 0.742; in test [10], 0.0373; in [11] it was 1.55; in test [15] it was 3.23; in [17], 0.0735. In addition, the results for the composite z-score in [18], in [19] and in test [20] were 0.495, 1.05 and 0.0353, respectively. Further, the z-score in test [8] was -2.37 (inactive); in test [12] it was -0.43 (inactive); in [13] it was -1.27 (inactive); in test [14], 0.223 (inactive); in test [16], 0.534 (inactive).

`C=C[C@H](OC)[C@@H](O)c1ccc(OC)c(O)c1`: the composite z-score in test [1] was 0.694; in test [2], -1.02; in test [3], -0.137; in test [4], -0.248; in [5] it was -1.34; in test [6], -0.967. Moreover, the composite z-score in test [7] was -0.673; in test [9], -1; in test [10], 0.107; in [11], -1.84; in test [15], -0.456; in test [17], -0.0783. The composite z-score in test [18] is -0.81; in [19], -0.436; in test [20], -0.258. Besides, the z-score is 0.0137 (inactive) in [8]; 0.0615 (inactive) in test [12]; 0.242 (inactive) in test [13]; -0.0251 (inactive) in test [14]; -0.0822 (inactive) in [16].
